SMILES strings stand for the structures. Hit rate of the full screen: of about 140,000 compounds, about 1,200 (0.86%) were called active. This excerpt belongs to a sample that is enriched for actives. Unmarked numbers belong to inactive results. Rule as the data show it: active = activity change below about -25%; inactive = the rest.
% is scaled to controls: 0 for no effect and ±100 for the full control effect.

Inositol hexakisphosphate kinase 1 (Homo sapiens), sequence (Q92551 whole entry, looked up): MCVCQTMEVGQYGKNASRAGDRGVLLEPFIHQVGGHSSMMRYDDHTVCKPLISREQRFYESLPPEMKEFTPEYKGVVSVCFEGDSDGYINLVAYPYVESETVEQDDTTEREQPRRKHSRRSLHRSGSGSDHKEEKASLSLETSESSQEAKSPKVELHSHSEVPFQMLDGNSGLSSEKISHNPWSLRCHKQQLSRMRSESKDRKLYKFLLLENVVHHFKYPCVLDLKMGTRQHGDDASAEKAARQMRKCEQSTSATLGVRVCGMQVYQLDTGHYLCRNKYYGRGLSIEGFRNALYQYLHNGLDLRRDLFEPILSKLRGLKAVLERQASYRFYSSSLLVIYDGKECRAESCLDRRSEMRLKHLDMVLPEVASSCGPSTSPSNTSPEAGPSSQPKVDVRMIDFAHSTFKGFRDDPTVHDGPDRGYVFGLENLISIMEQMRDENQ

This assay addresses Inositol hexakisphosphate kinase 1 (Homo sapiens) (UniProt Q92551). The assay is described as follows: Primary qHTS assay for small molecule inhibitors of Inositol hexaphosphate kinase 1 (IP6K1). Also: series mostly up to about 58 µM. The conditions noted are these: ADP-Glo luminescence, 2 h, hits give low values. In outline:
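ADP-Glo luminescence measures ADP made by human IP6K1 during a 2 h RT reaction with ATP/IP6 (mix at 1.3 mM/130 uM); top library doses 57.5 and 19.1 uM final.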
Background: Quantitative high-throughput screening tests each substance at several concentrations.
For the compound `Cc1cccc(N2CCN(c3ccc(C(=O)O)cc3NC(=O)c3ccccc3F)CC2C)c1` (centres undefined), the activity change was -32.2% (active). To `COc1cccc(CN2CCOC[C@H](Oc3ccccc3)C2)c1` belongs 7.17%. Next, `COc1ccc(-c2ccc3ncc(Nc4ccc(C(F)(F)F)cc4)n3n2)cn1`: -13.9%; `COc1ccc(OC2CN(CC3CCCCC3)C2)cc1`: -18%; `CC(=O)c1cc(CC(=O)NCc2cc(F)c(F)cc2F)cs1`: -1.78%. For `CCN(CC)CCNC(=O)C12CCCC=C1N(Cc1ccccc1)C(=O)CC2` (centres undefined), the activity change was 7.12%. On to `O=C(NCC1CCCCC1)[C@@H]1CCCN1c1ccnc2ccnn12`, for which the activity change is -2.98%. `Cc1ccc(-c2cc(C(=O)Oc3ccccc3Cl)no2)cc1C`: the activity change is -29.7% (active). Next, `O=C(c1nc(-c2cccnc2)c2cnccn12)N1CCN(c2ncccn2)CC1`: 8.68%. Regarding `C#C[C@]1(O)CC[C@H]2[C@@H]3CCC4=CC(=O)CC[C@@H]4[C@H]3CC[C@@]21CC`, the activity change was 3.56%. Take `CN(c1ccccc1)c1cc(=O)c2ccnc(NC3CCOCC3)c2o1`: the activity change was -36.2% (active). To `COC(=O)NC1CCCN(c2ccc3nnc(-c4ccccc4)n3n2)C1` (centres undefined) belongs -6.13%.

Turning to `COc1cc(C(=O)NCCS(=O)(=O)N2CCN(c3ccccc3)CC2)cc(OC)c1OC`, the activity change is 23.9%. To `COc1ccc(CCC(=O)NCCc2csc(-c3ccc(Cl)cc3)n2)cc1` belongs -1.97%; to `CCOC(=O)c1ccc(NC(=O)CCn2cnnn2)cc1`, 7.68%.

Turning to `CC(C)Cn1c(=O)c(C(=O)NCc2ccc(F)cc2)nc2cccnc21`, the activity change was 8.42%. `COc1ccc2[nH]c3c(c2c1)CCNC31CCN(C(=O)c2ccccc2)CC1`: the activity change was 15.7%. Consider `Cc1nc2c(c(C)nn2-c2ccccc2)c(C)c1CCC(=O)NCCc1ccc(Cl)cc1`, for which the activity change was 11.8%. Take `COc1ccc(OCCCn2c(C3CC(=O)N(c4ccc(F)cc4)C3)nc3ccccc32)cc1` (centres undefined): the activity change was -3.06%. With `CCOc1ccc(CC(=O)NC2CCN(c3cc(-c4ccc(F)cc4)[nH]n3)CC2)cc1OCC`, the activity change was 22.5%.

For the compound `COc1ccc(N2CCN(S(=O)(=O)CCNC(=O)C(c3ccccc3)c3ccccc3)CC2)cc1`, the activity change is 23.7%.

For the compound `Cc1ccc(-c2ccc3nnc(CNC(=O)c4ccccn4)n3n2)cc1`, the activity change is -2.05%. As to `O=C(NC1CCCCCC1)C1CCCN(Cc2cccc(-c3cccs3)c2)C1` (centres undefined), the activity change was 8.71%.

In the case of `COc1ccc(C2Cn3nnc(C(=O)N4CCN(C(=O)c5ccc(C)cc5C)CC4)c3CO2)cc1` (centres undefined), the activity change is -25.2% (active). Next, `Cc1ccc2c(c1)N(CC(=O)NCCc1ccc(Cl)cc1)C(=O)c1cccnc1O2`: -4.44%; `CSCC(=O)N1CCC2(CC1)CC(c1ccccc1)CN(C)C2` (centres undefined): 3.1%. Next, `CC1(C)[C@H](Cc2cc(CC3CCCCC3)on2)C[C@@H]1NC(=O)C1CCC1`: -13.8%; `Cc1ccc(SCC(=O)Nc2ccc3oc(-c4ccccc4C)nc3c2)cc1`: 18.6%; `O=c1ncn(Cc2ccccc2)c2ccc(-c3ccoc3)nc12`: -29% (active). To `Cc1cc(C)cc(N2CCC(NS(=O)(=O)c3cn(C)c(C)n3)C2=O)c1` (centres undefined) belongs -1.58%. For the compound `O=c1c2ccccc2n(Cc2cccc(Cl)c2)c(=O)n1Cc1ccccc1`, the activity change is -26% (active). For `O=C(Cc1cccc(F)c1)N1CCC[C@H]1c1nc(-c2ccc(F)cc2)n[nH]1`, the activity change is 21.1%. Regarding `O=C(c1ccccc1Cl)N1CCN(C(=O)c2nc3cccnc3n(Cc3ccccc3)c2=O)CC1`, the activity change was -2.58%.

`CN(c1ccccc1)c1cc(=O)c2ccnc(Nc3cccc([S+](C)(=O)[O-])c3)c2o1`: the activity change is -11.6%. To `COc1ccc(-n2nc(C3CCN(Cc4ccccn4)CC3)[nH]c2=O)cc1` belongs 7.19%. Next, `CCOc1ccccc1NC(=O)C1CCCN(S(=O)(=O)c2cn(C)cn2)C1` (centres undefined): -25.5% (active).

As for `COc1c(C)cnc(CN(C)C(=O)C2CC(=O)N(C3CCCC3)C2)c1C` (centres undefined), the activity change was -26.5% (active). Next, `CCOC(=O)[C@@H]1[C@@H](O)C(=O)N(Cc2ccccc2)C12CCN(C(=O)c1cc3ccccc3s1)CC2`: 14.8%; `O=C(NCCc1ccccc1F)c1ccc2nnc(-c3ccc(F)cc3)n2c1`: 1.1%; `O=C1CCN(CC(O)COc2ccccc2)c2cc3c(cc2CN1CC1CC1)OCO3` (centres undefined): -10.5%. In the case of `Cc1noc(C)c1-c1nccc2c(=O)cc(N3CCOCC3)oc12`, the activity change is -13.2%. In the case of `Cc1ccc(-c2onc(C)c2C)cc1S(=O)(=O)Nc1ccccn1`, the activity change was -25.5% (active).

As to `Cc1ccc(C2(O)CCN(c3nccc(CCC(F)(F)F)n3)CC2)nc1`, the activity change is -3.3%.

Take `CC1=C[C@@H](CNC(C)C)[C@H](C(C)C)C[C@H]1Cc1nnc(-c2ccc(C)cc2)o1`: the activity change is -3.97%.

`Cc1ccc(NC(=O)c2nc(S(=O)(=O)Cc3cccc(C)c3)ncc2Cl)cc1`: the activity change is -17.5%.

With `Cn1ncc2c(C(=O)N3CCN(c4ncccn4)CC3)cc(-c3ccc(C(F)(F)F)cc3)nc21`, the activity change was 2.25%. Regarding `COc1ccccc1N1CCN(S(=O)(=O)CCNC(=O)COc2ccc(F)cc2)CC1`, the activity change was -44.5% (active). To `Cc1cc(C(=O)N2CCC3(CCCNC3=O)C2)ccc1N1CCOCC1` (centres undefined) belongs 11%; to `CC(C)NC(=O)N1CCN(c2ccc3nnc(C4CC4)n3n2)CC1`, 5.65%. Turning to `O=C(c1cccc(OC2CN(Cc3nccs3)C2)c1)N1CCOCC1`, the activity change is -3.36%. As to `Cc1noc2c(-c3cccc(CO)c3)cc(-c3ccccc3)nc12`, the activity change is -16.9%.

With `Cc1noc(-c2ccc(OC3CN(C(=O)c4ccco4)C3)cc2)n1`, the activity change is 5.28%. Take `CCCn1c(C)cnc1C1CCN(S(C)(=O)=O)C1` (centres undefined): the activity change was 2.78%.

As to `CNC(=O)[C@@H]1C[C@@H](n2cc(CNC(=O)Nc3cccc(Cl)c3C)nn2)CN1`, the activity change was 11.8%.

The values are drawn from PubChem BioAssay AID1645851 (National Center for Advancing Translational Sciences (NCATS), 2021).
